The list is not random: actives were taken first. Their share in the collection is about 18%.
TDP1 inh: blocks human tyrosyl-DNA phosphodiesterase 1 | Potency, µM (doses to about 130 µM), for inactives: at the highest dose activity change, negative = inhibition, most hits filed as inhibitors | Q9NUW8 | AID 485290 | hit rate 0.28% among 350,000 | recombinant TDP1, AlphaScreen DNA substrate cleavage; also: potency is read from the fitted curve at half-maximal effect; nearly all actives have a fitted effect of over 40% in size
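Compounds were preincubated with Tdp1 (1 nM final) for 15 min at room temperature before substrate (15 nM final) started a 5 min reaction; beads (10 ug/ml final) were then added for 10 min before AlphaScreen detection.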
Six1-Eya2 blk: blocks human Six1 binding to Eya2. hit rate 0.56% among 360,000. AlphaScreen GST-Six1/His-Eya2 binding, biochemical; active compounds read low. AID 651725. Q15475+O00167. activity change, % (concentration not given with the values); in the data active = activity change below about -65%; inconclusive = mostly about -30% to -63%
Target sequence (O00167 whole entry, looked up): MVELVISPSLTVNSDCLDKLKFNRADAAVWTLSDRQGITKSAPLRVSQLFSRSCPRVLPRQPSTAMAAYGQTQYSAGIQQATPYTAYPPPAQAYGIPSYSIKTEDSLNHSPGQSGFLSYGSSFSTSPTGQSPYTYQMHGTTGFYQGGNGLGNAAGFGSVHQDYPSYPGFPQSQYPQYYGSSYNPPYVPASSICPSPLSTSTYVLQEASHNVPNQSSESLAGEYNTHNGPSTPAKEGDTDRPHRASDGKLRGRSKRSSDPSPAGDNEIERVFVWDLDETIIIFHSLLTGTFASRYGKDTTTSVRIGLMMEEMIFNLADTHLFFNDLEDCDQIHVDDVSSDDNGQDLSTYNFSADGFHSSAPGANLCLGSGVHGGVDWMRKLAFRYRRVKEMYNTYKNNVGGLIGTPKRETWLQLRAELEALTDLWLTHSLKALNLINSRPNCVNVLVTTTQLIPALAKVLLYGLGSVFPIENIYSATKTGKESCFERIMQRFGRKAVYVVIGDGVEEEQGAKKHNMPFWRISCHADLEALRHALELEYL
Target sequence (Q15475 whole entry, looked up): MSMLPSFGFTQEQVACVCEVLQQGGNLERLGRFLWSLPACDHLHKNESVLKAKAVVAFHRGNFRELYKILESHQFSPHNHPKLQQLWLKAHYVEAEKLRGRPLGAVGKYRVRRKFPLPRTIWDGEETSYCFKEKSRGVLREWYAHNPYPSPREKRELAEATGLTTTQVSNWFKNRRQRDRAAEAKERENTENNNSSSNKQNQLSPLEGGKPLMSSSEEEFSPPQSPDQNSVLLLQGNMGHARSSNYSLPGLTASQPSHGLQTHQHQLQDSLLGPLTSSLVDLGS
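AlphaScreen with GST-Six1 and His-Eya2 (5X mix: 250 nM and 500 nM), glutathione donor and nickel acceptor beads; buffer 50 mM Tris pH 8.0, 300 mM NaCl, 1 mM TCEP; 1 h at 37 C in the dark.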
CtBP-E1A inh: blocks the CtBP interaction with E1A; AlphaScreen GST-E1A/His-CtBP binding, 1536-well; active compounds read low; activity change, % (concentration not given with the values); hit rate 0.49% among 340,000; AID 651724; in the data active = activity change below about -65%; inconclusive = mostly about -30% to -63%
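GST-E1A and His-tagged CtBP (125 nM each as 5X stock) were preincubated with pin-transferred compound for 2 h at 37 °C in the dark, then glutathione donor and nickel acceptor beads were added for 1 h before AlphaScreen reading.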
TDP1 cell noCPT: qHTS for Inhibitors of human tyrosyl-DNA phosphodiesterase 1 (TDP1): qHTS in cells in absence of CPT; DT40 Tdp1-/- hTDP1 cells, no CPT, ATP luminescence, 48 h; Potency, µM (top dose mostly 46.2 µM), without a hit: at the highest dose activity change, negative = growth inhibition, usual class: inhibitors; hit rate 15% among 420,000; AID 686978, 2013; also: potency is read from the fitted curve at half-maximal effect; nearly all actives have a fitted effect of over 55% in size
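Readout: luminescence from CellTiter-Glo after 30 min in the dark at RT. Cells: DT40 Tdp1-/- with stable hTDP1, 400/well. Exposure: compounds alone, ≥48 hr, 37 °C.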
IL-1B inflam inh: inflammasome signaling inhibition, IL-1 beta readout | hit rate 4.7% among 360,000 | THP-1 LPS/ATP IL-1B secretion, AlphaLISA, 16 h; active compounds read low | activity change, % at 57.5 µM; in the data active = activity change below about -50%; inconclusive = mostly about -30% to -49%
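THP-1 cells pretreated 1 hr with compounds (up to 57.5 uM final), then stimulated with LPS (250 ng/mL final) plus ATP (1.25 mM final); secreted IL-1B measured by AlphaLISA after 16 hr, decreased signal indicating inhibition.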
TDP1 cell CPT: growth inhibition of DT40 Tdp1-/-;hTDP1 cells with camptothecin (screen for TDP1 inhibitors) | AID 686979 | Potency, µM (top dose mostly 46.2 µM), for inactives: top-dose activity change, negative = growth inhibition, hits mostly inhibitors | chicken DT40 Tdp1-/-;hTDP1 cells + 20 nM CPT, ATP luminescence, 48 h | hit rate 12% among 420,000; also: potency is read from the fitted curve at half-maximal effect; nearly all actives have a fitted effect of over 55% in size
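Cell growth measured by CellTiter-Glo luminescence after a minimum 48 h, 37 C compound exposure with 20 nM CPT in Tdp1-knockout DT40 cells stably expressing hTDP1, seeded 400/well; qHTS titration format.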
* = called active by the depositor; ? = inconclusive; · = no result given; [ ] = dose if it differs, or a comment. Unless noted, calls follow the shape of the dose curve; as a rule, active = well fitted curve in the direction sought with a large enough effect; inconclusive = small, poorly fitted or top-dose-only effect, or another doubt; inactive = no such curve, though single readings can be large; an effect the other way counts as inactive or inconclusive. % is scaled to controls: 0 for no effect and ±100 for the full control effect.

SMILES	TDP1 inh	Six1-Eya2 blk	CtBP-E1A inh	TDP1 cell noCPT	IL-1B inflam inh	TDP1 cell CPT
COc1ccccc1-n1c(/C=C/c2c(C)n(C)c3ccccc23)nc2ccccc2c1=O	-2.2%[12.3 µM]	·	·	3.66µM*	·	?
Cc1ccc(NC(=O)C2CCCN2S(=O)(=O)c2ccc3nc(-c4ccccc4)[nH]c3c2)cc1C (configuration not stated)	5.1%	·	·	23.1µM*	·	?
COCCn1c(N)c(Sc2ccc(Cl)cc2)c(=O)[nH]c1=O	3.2%	0.9	8.2	-8.5%	-4.2	-18.7%
Cc1ccc(S(=O)(=O)N2CCCCC2)cc1C(=O)Nc1ncn[nH]1	50.1µM*	·	·	·	·	·
OC(c1ccccc1)(c1nc(-c2cccc3cccnc23)cs1)C(F)(F)F (configuration not stated)	·	8.8	-17.6	?	-11.4	23.1µM*
CN(CC(=O)Nc1ccc(F)cc1)C(=O)COC(=O)Cc1c(F)cccc1Cl	·	-7.3	0.0	6.51µM*	-16.6	-12.1%
COc1ccc2[nH]cc(CCNS(=O)(=O)c3ccc(NC(C)=O)cc3)c2c1	-3.4%	-7.0	-18.0	?	8.4	-5.2%
COc1ccc(-c2nc(SCC(=O)Nc3ccc4c(c3)OCCO4)c(-c3ccc(F)cc3)[nH]2)cc1OC	7.5%	·	·	20.6µM*	·	?
Cn1nc(C(=O)OCC(=O)Nc2ccccc2OC(F)F)c2ccccc2c1=O	-0.6%	-0.1	·	-19.7%	9.0	1.0%
CN(C)S(=O)(=O)n1cc(/C=C(\NC(=O)c2ccccc2)C(=O)N2CCCCC2)c2ccccc21	·	-1.4	6.9	18.4µM*	-13.3	23.1µM*
COc1ccc(N2CCN(C(=O)c3cn(C)c(=O)c4c3c3ccccc3n4C)CC2)cc1	7.7%	-20.8	-18.3	14.6µM*	28.3	?
COc1ccc(N2CCN(Cc3cc(=O)oc4cc(-c5ccccc5)c(O)cc34)CC2)cc1	4.0%	-4.5	6.5	6.51µM*	0.0	5.8µM*
Cc1ccc(CN2CCCN(CC(=O)Nc3ccc(C)cc3C)S2(=O)=O)cc1	2.8%	·	·	14.6µM*	·	?
CCO[C@@H]1OC(C(=O)N2CCN(Cc3ccc4c(c3)OCO4)CC2)=C[C@H](c2cn(C(C)=O)c3ccccc23)[C@H]1CCCO	7.7%	-12.5	-7.4	?	?	?
COc1cccc(N(C(=O)c2snc(C(N)=O)c2N)C(C(=O)NCC2CCCO2)c2ccc(C)o2)c1 (configuration not stated)	12.0%	3.3	-3.7	?	-4.1	-24.5%
Nc1sc(-c2ccccc2)cc1C(=O)NCCc1ccc(Cl)cc1	·	-7.8	2.6	16.4µM*	-17.9	23.1µM*
NCCCCCc1nnc(SCc2ccccc2Cl)o1	4.8%	-1.0	6.1	-21.6%	15.9	-19.3%
COc1ccccc1C1OC2=C(Nc3ccc([N+](=O)[O-])cc3N2)C1=O (configuration not stated)	5.1%	2.9	·	13µM*	-5.8	13µM*
O=C(C[n+]1ccccc1)N/N=C/c1cc(Br)ccc1O	·	-87.9*	0.0	-22.3%	11.7	7.9%
O=C1NC[C@@H](CCCCN2C[C@H](Cc3ccc(O)cc3)N(CCc3ccccc3)C(=O)C2=O)N(CCC2CCCCC2)C1=O	·	-6.8	1.9	-3.8%	?	1.9%
CCOc1ccc(NC(=O)N(Cc2cn(CC)c3ccccc23)C2CCCCCC2)cc1	4.7%	·	·	20.6µM*	·	9.2µM*
Cc1cccc(NC(=O)C[n+]2cccc(C)c2)c1	·	-4.4	-4.0	-0.1%	-1.6	5.2%
CC(=O)N(C)c1ccc(NC(=S)Nc2ccc(C(C)C)cc2)cc1	5.5%	14.0	·	25.9µM*	21.3	16.4µM*
Clc1ccc(OCCCNCc2ccccc2)c(Br)c1	2.0%	12.7	10.8	16.4µM*	·	14.6µM*
O=C(NCCN1CCCC(O)C1)c1cc(COc2ccc(F)cc2Cl)on1 (configuration not stated)	1.2%	-1.2	1.9	4.5%	-11.6	-8.4%
SMILES	TDP1 inh	Six1-Eya2 blk	CtBP-E1A inh	TDP1 cell noCPT	IL-1B inflam inh	TDP1 cell CPT
Cc1ccc(NC(=O)Cn2cnc3sc(C(=O)O)c(C)c3c2=O)cc1Cl	2.2%[12.3 µM]	·	·	4.8%	·	-8.3%
CC1CCN(C(=O)CCNC(=O)Cn2cnc3sc4c(c3c2=O)CCCC4)CC1	1.5%	-0.8	-14.8	-16.1%	-0.7	-21.8%
Cc1cccc(OCCSc2nc(-c3cccs3)nc3cc(=O)[nH]n23)c1	2.6%	·	·	?	·	?
O=C(N[C@@H]1C/C=C\C[C@@H](CC(=O)N(CCO)Cc2ccccc2)C(=O)N[C@@H](c2ccccc2)COC1=O)OCC1c2ccccc2-c2ccccc21	-0.2%	-3.5	7.4	6.51µM*	9.3	7.31µM*
CC(C)NS(=O)(=O)c1ccc(Oc2ncc(C(F)(F)F)cc2Cl)cc1	2.8%	-0.2	5.8	?	-2.5	?
N#CCCn1cc(C(=O)O)c(-c2ccc3ccccc3c2)n1	·	7.2	-1.2	1.0%	0.8	7.8%
COc1ccc(OCCN(C)Cc2c(O)ccc3ccccc23)cc1	-9.6%	-7.3	-1.7	-28.7%	?	-25.7%
Cc1cccc(OCCNc2ccc(C(F)(F)F)cc2[N+](=O)[O-])c1	2.7%	19.4	27.2	-10.6%	-12.8	3.6%
O=C(CCNS(=O)(=O)c1ccc2c(c1)CCN2C(=O)C1CC1)Nc1ccc(Cl)cc1	6.6%	·	·	11.6µM*	·	10.3µM*
COc1ccc(-c2cc(=O)c3c(O)c(OC)c(OC)c(OC)c3o2)cc1	3.6%	-6.8	-5.7	?	25.8	?
Cn1ccnc1SCc1ccc(Cl)cc1Cl	2.9%	5.0	-3.2	-29.4%	-16.8	?
CCOC(=O)[C@]12CCC=C1N(Cc1ccc3c(c1)OCO3)C(=O)[C@H](CC(=O)NCCC(C)C)C2	·	-0.1	-5.6	18.4µM*	2.5	?
COc1ccccc1NC(=O)C(C)Sc1nc2ccccc2c(=O)n1CC1CCCO1 (configuration not stated)	·	1.2	0.4	-23.6%	-1.2	?
O=C(Cn1cnc([N+](=O)[O-])n1)N/N=C/c1cccc(Cl)c1	-1.2%	5.0	·	0.4%	20.9	-13.9%
O=C(NC12CC3CC(CC(C3)C1)C2)N1CCN(c2ccccc2)CC1	·	-9.5	-5.9	?	15.5	?
O=c1oc2ccccc2c(N2CCCCC2)c1CN1CCCC1	-5.0%	2.6	-3.4	-8.8%	-8.5	-15.7%
CCN(CC)C(=O)CSCc1cnn(-c2ccccc2)c1-n1cccc1	-4.0%	-3.6	-1.2	16.4µM*	-21.2	?
CCCCC1=CC2=CC(=O)C(C)(OC(=O)CC)C(=O)C2=CN1C(CO)CO (configuration not stated)	15.2%[12.3 µM]	5.2	9.7	1.5%	33.3	5.1%
